Shiga inhibitor – A qHTS for Small Molecule Inhibitors of Shiga Toxin | AID 2315, 2010 | Vero cells, Shiga toxin protein synthesis inhibition reporter | 290,000 compounds, 9.2% hits | inhibition, % at 38.7 µM; in the data active means inhibition mostly above about 28%, no sharp cut-off; inactive means mostly below about 43%; further: 0% is about no effect
Pf growth 96h – Primary qHTS for delayed death inhibitors of the malarial parasite plastid, 96 hour incubation; Potency, µM (series often up to 28.7 µM), for inactives: at the highest dose activity change, negative = inhibition, hits mostly inhibitors; 320,000 compounds, 6.9% hits; P. falciparum luciferase reporter growth, 96 h; AID 504834, 2011; further: potency means the concentration at half of the fitted maximal effect; on the % scale 0 is the no-effect control and ±100 the full control effect
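Two parasite generations (96 h, 37 C, 5% CO2) of compound exposure in infected erythrocytes (0.05% parasitemia, 2% hematocrit). Luciferase-reporter P. falciparum; decreased luminescence indicates inhibited growth, aimed at apicoplast-acting delayed death.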
Cycloheximide cs – Cycloheximide Counterscreen for Small Molecule Inhibitors of Shiga Toxin | cell reporter, cycloheximide protein synthesis inhibition counterscreen | max response, % | 300,000 compounds, 12% hits | AID 2314, 2010; in the data active means max response mostly above about 13%, no sharp cut-off; inactive means mostly below about 14%; further: read at 38.3 µM for the half of the compounds with a filed dose; 0% is about no effect
Pf growth 48h – Primary qHTS for delayed death inhibitors of the malarial parasite plastid, 48 hour incubation | P. falciparum luciferase growth in erythrocytes, 48 h | Potency, µM (doses to about 28.7 µM), inactives show at the highest dose activity change, negative = inhibition, actives largely listed as inhibitors | 310,000 compounds, 5.9% hits | AID 504832, 2011; further: potency means the concentration at half of the fitted maximal effect; on the % scale 0 is the no-effect control and ±100 the full control effect
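In quantitative HTS format, infected erythrocytes bearing luciferase-reporter parasites were treated for a single generation at 37 C. Luminescence after adding detection reagent served as the growth measure.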
HCV inhibitor – qHTS Assay for Inhibitors of Hepatitis C Virus (HCV) | Huh7.5.1 HCVcc-Cre infection, luciferase reporter, 44 h | Potency, µM (top dose mostly 41.8 µM), for inactives: at the top dose activity change, negative = inhibition, hits mostly inhibitors | 340,000 compounds, 3.4% hits | AID 651820, 2012; further: potency means the concentration at half of the fitted maximal effect; on the % scale 0 is the no-effect control and ±100 the full control effect
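Antiviral activity was scored by luciferase reporter output from cells infected with HCVcc-Cre (~0.5 moi) in presence of compound, 44 h infection period, cells seeded 1,000/well 4 h prior.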
HCMV inh – qHTS Assay for inhibitors of the human cytomegalovirus (HCMV). activity change, negative = inhibition, % at 57.5 µM. 410,000 compounds, 4.5% hits. HFF cells, HCMV-luciferase reporter, 72 h; hits give low values; in the data active means activity change below about -60%; inconclusive means no clear call, values can overlap the other calls; inactive means above about -39%; further: on the % scale 0 is the no-effect control and ±100 the full control effect
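Luciferase read-out from HCMV-luciferase-infected HFFs (MOI 1 PFU/cell) 72 h post infection at 37C; compounds added after 16 h cell attachment; activity normalized between buffer-only basal and Salinomycin (10uM) inhibitor controls.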
Numbers without * were called inactive. Sampled rows, rich in hits. Any-hit rate of the full collection: about 21%. Unless noted, the call rests on the fitted dose curve; in most records, active means well fitted inhibition curve with a large enough effect; inconclusive means small, poorly fitted or top-dose-only effect, or another doubt; inactive means no such curve, though single readings can be large or run the other way.

What do the screens show for `Cc1onc(-c2ccccc2)c1C(=O)Nc1nc(-c2ccc(F)c(F)c2)cs1`?
Shiga inhibitor: 69; Pf growth 96h: -18%; Cycloheximide cs: 18; Pf growth 48h: inconclusive; HCV inhibitor: inconclusive; HCMV inh: -16

Results for Cc1ccc(C2=Nc3ccccc3N=C(c3ccc([N+](=O)[O-])cc3)C2)c(O)c1 ?
Shiga inhibitor: 166*; Pf growth 96h: inconclusive; Cycloheximide cs: 26*; Pf growth 48h: 22%; HCV inhibitor: 0%; HCMV inh: 68

How did COc1ccc(/C=C/c2nc(N)nc(-c3ccccc3O)n2)cc1 do in these assays?
Shiga inhibitor: 4; Pf growth 96h: -10%; Cycloheximide cs: 1; Pf growth 48h: -4%; HCV inhibitor: -16%; HCMV inh: -13

Results for O=C1N2c3ccccc3CCc3cccc(c32)C1(O)C(F)(F)F (centres undefined) ?
Shiga inhibitor: 10; Pf growth 96h: 3%; Cycloheximide cs: -3; Pf growth 48h: 5%; HCV inhibitor: -22%; HCMV inh: -61*

Results for CC(C)NC(=O)N1Cc2cc(C(=O)NC3CCC3)nc(-c3cccc(-c4cncnc4)c3)c2[C@H]1CCO ?
HCMV inh: 2

How did CC1CN(C(=O)CSc2cn(CC(=O)N3CCOCC3)c3ccccc23)CC(C)O1 (centres undefined) do in these assays?
Shiga inhibitor: -3; Pf growth 96h: -19%; Cycloheximide cs: 13; Pf growth 48h: 5%; HCV inhibitor: 8%; HCMV inh: 0

What do the screens show for `CC12CCC(C[N+](C)(CCC[N+](C)(C)C)C1)C2(C)C` (centres undefined)?
Pf growth 96h: -6%; Pf growth 48h: -14%

Results for Cc1ccc(NC(=O)c2ccc(S(=O)(=O)N3CCOCC3)cc2)cc1 ?
Shiga inhibitor: 42; Pf growth 96h: -17%; Cycloheximide cs: 29*; Pf growth 48h: -18%; HCV inhibitor: 8%; HCMV inh: inconclusive

Results for CCc1nc2ccc(C(=O)NCCc3c[nH]c4ccccc34)cn2c1N(C)CCCc1ccccc1 ?
HCMV inh: 17

What do the screens show for `CN(C)/C=C/C(=O)c1cnc(-c2cccc(Cl)c2)s1`?
Shiga inhibitor: 67*; Pf growth 96h: 148%; Cycloheximide cs: 25*; Pf growth 48h: 110%; HCV inhibitor: -8%; HCMV inh: -5

Results for CCOc1cc(/C=N/OC(C)=O)ccc1OCc1ccccc1 ?
Shiga inhibitor: 18; Pf growth 96h: 10µM*; Cycloheximide cs: 12*; Pf growth 48h: 27%; HCV inhibitor: inconclusive; HCMV inh: 2

How did CC(C)COc1ccc(C(=O)N2CCCCC2CCN2CCOCC2)cc1 (centres undefined) do in these assays?
HCMV inh: 15

Results for CN1CCN(CC(O)COc2ccccc2)CC1 (centres undefined) ?
Shiga inhibitor: 7; Pf growth 96h: inconclusive; Cycloheximide cs: -1; Pf growth 48h: 42%; HCV inhibitor: 15%; HCMV inh: -5

Results for Cc1ccc(-n2nc(C)c(=O)c(-c3ccccc3)c2NC(=O)C(C)C)cc1 ?
Shiga inhibitor: -6; Pf growth 96h: 26%; Cycloheximide cs: -1; Pf growth 48h: 3%; HCV inhibitor: 11%; HCMV inh: -22

What do the screens show for `Cc1ncc(/C=C2\C(=O)Nc3ccccc32)[nH]1`?
Shiga inhibitor: 40*; Pf growth 96h: inconclusive; Cycloheximide cs: 26*; Pf growth 48h: 23%; HCV inhibitor: 21%; HCMV inh: 17

Results for CC1=NN(c2ccccc2)C(=O)/C1=C\c1c(C)[nH]n(-c2ccccc2)c1=O ?
Shiga inhibitor: -5; Pf growth 96h: 8%; Cycloheximide cs: 6; Pf growth 48h: -7%; HCV inhibitor: 5%; HCMV inh: -22

How did CSc1nnc(-c2sc3cc(C(F)(F)F)cnc3c2-c2ccccc2)n1C do in these assays?
Shiga inhibitor: -11; Pf growth 96h: 6.6µM*; Cycloheximide cs: 1; HCV inhibitor: inconclusive; HCMV inh: inconclusive

Results for COc1cc2c(cc1NC(=O)COC(=O)[C@@H](NC(=O)c1ccccc1)C(C)C)oc1ccccc12 ?
Shiga inhibitor: 19; Pf growth 96h: inconclusive; Cycloheximide cs: 14; Pf growth 48h: -20%; HCV inhibitor: 7.1µM*; HCMV inh: 10

Results for CCOC(=O)c1c(C)nc2ccccn12 ?
Shiga inhibitor: 19; Cycloheximide cs: 1; Pf growth 48h: 26%; HCV inhibitor: -1%; HCMV inh: 12

Results for COC(=O)c1ccc(CN2C(=O)NC3(CCC(C)CC3)C2=O)o1 (centres undefined) ?
Shiga inhibitor: -6; Pf growth 96h: -19%; Cycloheximide cs: -4; Pf growth 48h: 2%; HCV inhibitor: 7%; HCMV inh: -11

How did COc1cc(OC)cc(C(=O)NNc2nc3cc4c(cc3s2)OCO4)c1 do in these assays?
Shiga inhibitor: -6; Pf growth 96h: -1%; Cycloheximide cs: -1; Pf growth 48h: 14%; HCV inhibitor: inconclusive; HCMV inh: 18

Results for COc1cccc(Nc2ncc(C#N)c(N)n2)c1 ?
Shiga inhibitor: 81*; Pf growth 96h: inconclusive; Cycloheximide cs: 39*; Pf growth 48h: 7%; HCV inhibitor: -2%; HCMV inh: 41
